Laboratory results: PubChem BioAssay (NCI)
About 83,000 compounds went through this panel and 20% of them were active in at least one assay; those are over-represented in the sample as a whole.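 Assay: single dose, 48 h. Readout: percent growth (0 = no net growth; negative = cell death). Active: <10.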 The source made the active and inactive calls.

Assays:
Assay in all cases: NCI-60 one-dose screen, 48 h (100 = growth as untreated, 0 = no growth, -100 = all killed)
[1] = tested on: HCT-15 colon; details: 10 µM unless noted
[2] = tested on: HT29 colon; details: 10 µM unless noted
[3] = tested on: SNB-19 CNS; details: 10 µM unless noted
[4] = tested on: U251 CNS; details: 10 µM unless noted
[5] = tested on: PC-3 prostate; details: 10 µM unless noted
[6] = tested on: SK-MEL-5 melanoma; details: 10 µM unless noted
[7] = tested on: UACC-62 melanoma; details: 10 µM unless noted
[8] = tested on: LOX IMVI melanoma; details: 10 µM unless noted
[9] = tested on: SK-MEL-28 melanoma; details: 10 µM unless noted
[10] = tested on: SK-MEL-2 melanoma; details: 10 µM unless noted
[11] = tested on: EKVX NSCLC; details: 10 µM unless noted
[12] = tested on: SN12C renal; details: 10 µM unless noted
[13] = tested on: UO-31 renal; details: 10 µM unless noted
[14] = tested on: TK-10 renal; details: 10 µM unless noted
[15] = tested on: ACHN renal; details: 10 µM unless noted
[16] = tested on: CAKI-1 renal; details: 10 µM unless noted
[17] = tested on: A498 renal; details: 10 µM unless noted
[18] = tested on: CCRF-CEM leukemia; details: 10 µM unless noted
[19] = tested on: MOLT-4 leukemia; details: 10 µM unless noted
[20] = tested on: SNB-75 CNS; details: 10 µM

Measured: growth

Cc1cc(N)n(S(=O)(=O)c2oc(-c3ccccc3)nc2C#N)n1
inactive: [1] 61.8% | [2] 90.4% | [3] 93.1% | [4] 86.7% | [5] 100% | [6] 100% | [7] 90.8% | [8] 68.2% | [9] 106% | [10] 89.7% | [11] 84.7% | [12] 83.9% | [13] 80.6% | [14] 99.1% | [17] 128%
active: [15] 5.25% | [16] -49.4% | [18] 7.83% | [19] 0.904%

CCCN=C1NC(=O)/C(=C/c2nc(-c3ccc(OC)cc3)n3ccccc23)S1
inactive: [1] 84.8% | [2] 99.3% | [20] 96.5% | [3] 80.8% | [4] 52.9% | [5] 85.9% | [6] 64.9% | [7] 93.1% | [8] 52.7% | [9] 111% | [10] 95.2% | [11] 115% | [12] 83.8% | [13] 91.8% | [14] 91.1% | [15] 62.7% | [16] 123% | [17] 103% | [18] 84.9% | [19] 76.5%

O=C(/C=C\c1cccc([N+](=O)[O-])c1)/C=C/c1cccc([N+](=O)[O-])c1
inactive: [1] 73.5% | [20] 94.3% | [3] 94.5% | [4] 22.6% | [5] 82.1% | [6] 100% | [7] 78.1% | [9] 102% | [11] 107% | [12] 98.1% | [13] 71.1% | [14] 89.9% | [15] 89.6% | [16] 94.2% | [17] 90.4% | [18] 74.4% | [19] 94.3%
active: [2] 9.81% | [8] -89.7% | [10] -38.1%

Cc1ccc(CSC(=N)N)cc1C
inactive: [1] 116% | [2] 104% | [3] 98.7% | [4] 111% | [5] 87.7% | [6] 105% | [7] 97.8% | [8] 91.9% | [9] 111% | [10] 125% | [11] 100% | [12] 104% | [13] 87.7% | [14] 102% | [15] 107% | [16] 93.4% | [17] 103%

Cn1c(=O)cc(NC(=O)CN2CCN(c3cc4c(cc3F)c(=O)c(C(=O)O)cn4C3CC3)CC2)[nH]c1=O
inactive: [1] 99% | [2] 103% | [3] 98.4% | [4] 101% | [5] 95.2% | [6] 101% | [7] 96.3% | [8] 99.5% | [9] 107% | [10] 107% | [11] 92.9% | [12] 97.4% | [13] 88.7% | [14] 105% | [15] 99.9% | [16] 88.2% | [17] 102% | [18] 103% | [19] 107%

CCCC(=O)Oc1ccc(/C(=C(\C)c2ccccc2)c2ccc(OCCN(CC)CC)cc2)cc1
active: [2] 5.74%
inactive: [1] 49.7% | [3] 85.7% | [4] 65.1% | [5] 60.7% | [6] 64.1% | [7] 80.4% | [8] 79.8% | [9] 68.3% | [10] 97.2% | [11] 99.3% | [12] 86.3% | [13] 51.4% | [14] 86% | [15] 90.7% | [16] 96.9% | [17] 93.7% | [18] 69.7% | [19] 53.7%

COC1=C(OC)C(=O)C(CCCCCCCCCC[P+](c2ccccc2)(c2ccccc2)c2ccccc2)=C(C)C1=O
active: [1] -3.39% | [2] -10.6% | [20] -44.5% | [3] -53.1% | [4] -27.2% | [5] -12.7% | [6] -100% | [7] -93% | [8] -89.6% | [9] -86.1% | [11] -6.16% | [12] -74.8% | [13] -18.2% | [15] -25.9% | [16] -40.6% | [17] -44.1% | [18] -6.4% | [19] -33.8%

O=C(Nc1ccc(Cl)c(Cl)c1)NS(=O)(=O)c1cnccc1Oc1ccc(F)cc1
inactive: [1] 73.9% | [2] 75.1% | [20] 79% | [3] 57% | [4] 56.8% | [5] 22.2% | [6] 108% | [7] 59.2% | [8] 83.3% | [9] 94.5% | [10] 64.3% | [11] 15.1% | [12] 76.3% | [13] 67.4% | [14] 42.3% | [15] 43.5% | [17] 33.7% | [19] 52.3%
active: [16] 5.6% | [18] 2.81%

O=S(=O)(NCCCNc1nccc(-n2ccc3cccnc32)n1)c1ccc(Br)cc1
inactive: [1] 102% | [2] 107% | [3] 102% | [4] 106% | [5] 96.5% | [6] 101% | [7] 99.5% | [8] 96.3% | [9] 108% | [10] 108% | [11] 93% | [12] 102% | [13] 107% | [14] 121% | [15] 108% | [16] 94.2% | [17] 102% | [18] 102% | [19] 100%

O=c1[nH]c(NCc2ccccc2)nc2nc(Nc3ccc(NC(=S)Nc4ccccc4)cc3)nc(-c3ccc(O)cc3O)c12
inactive: [1] 105% | [2] 125% | [20] 91.7% | [3] 91.9% | [4] 87.8% | [5] 109% | [6] 113% | [7] 83% | [8] 101% | [9] 91.5% | [10] 97.5% | [11] 63.2% | [12] 97.4% | [13] 78.5% | [15] 103% | [16] 77.3% | [17] 101% | [18] 86.4% | [19] 77.4%

COc1cc(NC(N)=NCCC(C)(C)c2ccc(C(F)(F)F)cc2)ncc1C#N
active: [2] -37% | [4] -37.4% | [6] -80.2% | [9] -55.6% | [13] 4.93% | [19] -10.7%
inactive: [1] 14.6% | [3] 48.4% | [5] 25.4% | [7] 10.4% | [8] 18.3% | [10] 48.8% | [11] 24.8% | [12] 27.4% | [14] 13.8% | [15] 45.1% | [16] 40.8% | [17] 48.1% | [18] 24.6%

Cn1ccc(=O)c(S(N)(=O)=O)c1
inactive: [1] 109% | [2] 107% | [20] 79.2% | [3] 95.5% | [4] 90.7% | [5] 101% | [6] 112% | [7] 95.8% | [8] 91.9% | [9] 116% | [10] 99.8% | [11] 89.3% | [12] 101% | [13] 69% | [14] 113% | [15] 95.5% | [16] 67.2% | [17] 107% | [18] 99.9% | [19] 94.4%

Nc1cccc(-c2nc3sccn3c2-c2ccnc(NCCNS(=O)(=O)c3ccc(C(F)(F)F)cc3)n2)c1
inactive: [1] 47.3% | [2] 45.7% | [3] 75.4% | [4] 52.4% | [5] 51.6% | [6] 32.9% | [7] 61.6% | [8] 38.8% | [9] 82.2% | [10] 80.5% | [11] 67.2% | [12] 63% | [13] 15.8% | [14] 86.1% | [15] 33.9% | [16] 39.1% | [17] 34.1% | [18] 41.8% | [19] 45.6%

Clc1ccc2c(NC3CCC(NC4CCCCC4)CC3)ccnc2c1 (stereo unspecified)
active: [2] 7.7% | [7] -31.3% | [9] -10.5%
inactive: [1] 29.6% | [20] 79.6% | [3] 81.9% | [4] 35.8% | [5] 59.2% | [6] 18.6% | [8] 35.6% | [10] 55.2% | [11] 68.1% | [12] 74.1% | [13] 56.2% | [14] 48.8% | [15] 58.2% | [16] 47.9% | [17] 62.5% | [18] 70.2% | [19] 56.9%

C=C1CC2(OC1=O)C(=O)N(CCCN1C(=O)C3(CC(=C)C(=O)O3)c3ccccc31)c1ccccc12 (stereo unspecified)
active: [1] -28.1% | [2] -51.5% | [8] -82.8% | [9] -13.8% | [12] -38.6% | [13] -39.3% | [14] -9.34% | [15] -17.9% | [16] -7.27% | [18] -13.8% | [19] 1.03%
inactive: [3] 76.6% | [4] 45.4% | [5] 51.3% | [6] 74.4% | [7] 23.2% | [10] 52.8% | [11] 69.9% | [17] 70.4%

O=C(N/N=C/C=C\c1ccccc1)C(=O)N/N=C/C=C/c1ccccc1
inactive: [1] 108% | [2] 110% | [3] 120% | [4] 107% | [5] 109% | [6] 110% | [7] 114% | [8] 94% | [9] 115% | [10] 109% | [11] 111% | [12] 92.6% | [13] 91.3% | [14] 104% | [15] 125% | [16] 105% | [17] 127% | [18] 108% | [19] 109%

COc1cc2c(cc1OCCCN1CCN(CCCn3c4ccccc4c4ccccc43)CC1)N=C[C@@H]1CCCN1C2=O
active: [1] -44.6% | [2] -17.2% | [20] -98.9% | [3] -49.8% | [4] -99.1% | [5] -64.7% | [6] -100% | [7] -87.3% | [8] -91.2% | [9] -98.3% | [10] -78.1% | [11] -86.8% | [12] -47.9% | [13] -91.7% | [14] -79.6% | [15] -100% | [16] -75% | [17] -96.9% | [18] -11.4% | [19] -39.6%
